Sampled rows, rich in hits. Any-hit rate of the full collection: about 14%.
Sm TGR block: inhibitors of Schistosoma mansoni thioredoxin glutathione reductase. Q962Y6. purified TGR, DTNB reduction, TNB absorbance 405 nm. Potency, µM (series often up to 114 µM), inactives show at the top dose activity change, negative = inhibition, actives largely listed as inhibitors. hit rate 3% among 360,000; also: potency is read from the fitted curve at half-maximal effect; nearly all actives have a fitted effect of over 60% in size
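TGR 20 nM + NADPH 100 uM (dispensed conc.), cpd preinc 15 min RT; start with NADPH (500 uM addition) then DTNB (15 mM addition). Kinetic TNB absorbance, 405 nm filter. Four-parameter Hill fit across titration.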
Pf growth 96h: inhibits malaria parasite growth, 96 h | P. falciparum luciferase reporter growth, 96 h | Potency, µM (top dose mostly 28.7 µM), inactives show at the top dose activity change, negative = inhibition, usual class: inhibitors | hit rate 6.9% among 320,000; also: potency is read from the fitted curve at half-maximal effect
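P. falciparum expressing integrated firefly luciferase grown in erythrocytes (2% hematocrit, 0.05% parasitemia final) with compounds for 96 hours at 37 C, 5% CO2. Growth inhibition read as loss of luminescence after adding luciferase detection reagent.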
HCMV inh: inhibitors of human cytomegalovirus. HFF cells, HCMV-luciferase reporter, 72 h; active compounds read low. activity change, negative = inhibition, % at 57.5 µM. hit rate 4.5% among 410,000. AID 1259415; in the data active = activity change below about -60%; inconclusive = no clear call, values can overlap the other calls; inactive = above about -39%
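Compounds were evaluated in HFFs infected with an HCMV luciferase reporter virus (MOI 1 PFU/cell). Luciferase in lysates collected 72 h post infection served as the replication measure.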
Giardia FBPA inh: inhibitors of Giardia lamblia fructose-1,6-bisphosphate aldolase; A8B2U2; purified Giardia FBPA; Potency, µM (doses to about 59.6 µM), without a hit: top-dose activity, negative = inhibition, most hits filed as inhibitors; hit rate 0.71% among 290,000; AID 2451; also: potency is read from the fitted curve at half-maximal effect; nearly all actives have a fitted effect of over 55% in size
Target sequence (A8B2U2 whole entry, looked up): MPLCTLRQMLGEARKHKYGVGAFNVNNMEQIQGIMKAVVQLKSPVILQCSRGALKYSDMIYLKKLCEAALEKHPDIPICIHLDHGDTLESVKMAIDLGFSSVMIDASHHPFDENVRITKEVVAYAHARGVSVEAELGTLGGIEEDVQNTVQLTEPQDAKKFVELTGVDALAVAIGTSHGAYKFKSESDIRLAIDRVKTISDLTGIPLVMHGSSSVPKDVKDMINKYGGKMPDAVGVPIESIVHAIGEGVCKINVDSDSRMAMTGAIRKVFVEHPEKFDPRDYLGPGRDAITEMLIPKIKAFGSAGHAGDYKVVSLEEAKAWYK
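Giardia FBPA (40 nM reagent) was preincubated 10 min at RT with compound (up to 57.5 uM final), then substrate plus GAPDH/TPI/NAD/arsenate coupling system with diaphorase/resazurin was added; resorufin fluorescence (525/598 nm) was read after 20 min.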
Pf growth 48h: P. falciparum growth inhibition at 48 hours (one generation); P. falciparum luciferase growth in erythrocytes, 48 h; Potency, µM (doses to about 28.7 µM), for inactives: at the highest dose activity change, negative = inhibition, hits mostly inhibitors; hit rate 5.9% among 310,000; AID 504832; also: potency is read from the fitted curve at half-maximal effect
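Cell-based growth assay: transgenic P. falciparum expressing firefly luciferase, cultured in red cells within RPMI 1640 containing 0.5% w/v Albumax, 24 mM bicarbonate and gentamycin. A drop in luciferase activity indicates inhibition.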
Active calls of the source: *; [ ] = dose if it differs, or a comment. Unless noted, calls follow the shape of the dose curve; as a rule, active = well fitted curve in the direction sought with a large enough effect; inconclusive = small, poorly fitted or top-dose-only effect, or another doubt; inactive = no such curve, though single readings can be large; an effect the other way counts as inactive or inconclusive. % is scaled to controls: 0 for no effect and ±100 for the full control effect.

How did Cc1ccc(S(=O)(=O)Nc2ccc(O)c3ccccc23)c(C)c1 do in these assays?
Sm TGR block: 8.9µM*; Pf growth 96h: 23%; HCMV inh: inconclusive; Giardia FBPA inh: inconclusive; Pf growth 48h: 2%[0.00184 µM]

What do the screens show for `O=C(CN(C(=O)CSc1nnc(COc2ccccc2)o1)c1ccc(F)cc1)NC1CCCC1`?
Sm TGR block: -3%; Pf growth 96h: 7%; HCMV inh: -31; Giardia FBPA inh: 2%; Pf growth 48h: 9%

What do the screens show for `CSc1ccc(NC(=O)Nc2cccn(Cc3ccccc3F)c2=O)cc1`?
Sm TGR block: 10%; Pf growth 96h: 13%; HCMV inh: -81*; Giardia FBPA inh: 4%; Pf growth 48h: 2%

Results for O=C(CCN1C(=O)/C(=C\C=C\c2ccccc2)SC1=S)Nc1cccc(C(=O)O)c1 ?
Sm TGR block: -36%; Pf growth 96h: inconclusive; HCMV inh: 57; Giardia FBPA inh: -2%; Pf growth 48h: 39%

What do the screens show for `Cc1ccc(C(=O)NC(=S)NCc2cccnc2)cc1C`?
Sm TGR block: 50µM*; Pf growth 96h: 9.3µM*; HCMV inh: inconclusive; Giardia FBPA inh: 8%; Pf growth 48h: inconclusive

What do the screens show for `CCCNC(=O)NC(=O)CSc1nc2ccccc2c(=O)n1Cc1ccncc1`?
Sm TGR block: -16%; Pf growth 96h: 13µM*; HCMV inh: 19; Giardia FBPA inh: -1%; Pf growth 48h: inconclusive

How did CSc1nc2nccc(/C=C\c3ccccc3)n2n1 do in these assays?
Sm TGR block: -19%; Pf growth 96h: inconclusive; HCMV inh: -106*; Giardia FBPA inh: 5%; Pf growth 48h: inconclusive

How did COc1cc2c(cc1OC)C1O[C@](c3ccsc3)(C2)Oc2c1c(=O)oc1ccc(F)cc21 do in these assays?
Sm TGR block: inconclusive; Pf growth 96h: inconclusive; Giardia FBPA inh: 2%[12.9 µM]; Pf growth 48h: 1.5µM*

What do the screens show for `Cc1ccc(C)n1C1C(=O)N(Cc2ccc(C(C)C)cc2)c2c(F)cccc21` (centres undefined)?
HCMV inh: -19

What do the screens show for `CC(C)(C)n1nnnc1C(c1ccccn1)N(Cc1ccccc1)Cc1ccc(Cl)cc1` (centres undefined)?
Sm TGR block: 11%; Pf growth 96h: 1.5µM*; HCMV inh: -20; Giardia FBPA inh: 10%; Pf growth 48h: 12µM*

What do the screens show for `O=C1NC(=Nc2ccccc2)S/C1=C/c1cccnc1`?
Sm TGR block: 4%; Pf growth 96h: 29%; HCMV inh: inconclusive; Giardia FBPA inh: -2%; Pf growth 48h: 8%

What do the screens show for `CCc1cccc(C)c1NC(=O)Cn1c(=O)cc(C)c2c(C)nn(-c3cccc(F)c3)c21`?
Sm TGR block: -1%; HCMV inh: -1

Results for CC1(C)Nc2ccc(O)cc2-c2c1ssc2=S ?
Sm TGR block: -25%; Pf growth 96h: 8.3µM*; HCMV inh: -40; Giardia FBPA inh: inconclusive; Pf growth 48h: inconclusive

Results for Cc1ccc(CNC(=O)c2ccc3c(O)c(S(=O)(=O)c4ccc(Cl)cc4)c(=O)[nH]c3c2)cc1 ?
Sm TGR block: 3%; HCMV inh: 23

What do the screens show for `CN(Cc1ccccc1)C(=O)[C@@H]1CCCN1C(=O)OC(C)(C)C`?
HCMV inh: 2

What do the screens show for `O=C(CSc1nnc(-c2cccnc2)n1Cc1ccco1)NCc1ccc2c(c1)OCO2`?
Sm TGR block: 45µM*; Pf growth 96h: inconclusive; HCMV inh: -30; Giardia FBPA inh: -2%; Pf growth 48h: 4%

How did COc1ccccc1N(CC(=O)N/N=C/c1c(O)ccc2ccccc12)S(C)(=O)=O do in these assays?
Sm TGR block: 2%; Pf growth 96h: -105%; HCMV inh: -17; Giardia FBPA inh: -7%; Pf growth 48h: 0%

How did COc1ccc(C2/C(=C(/O)c3ccc(Br)cc3)C(=O)C(=O)N2C)cc1 (centres undefined) do in these assays?
Sm TGR block: 0%; Pf growth 96h: 0.93µM*; HCMV inh: -26; Giardia FBPA inh: 0%; Pf growth 48h: 0%

What do the screens show for `CCN1CCN(CCCNC(=O)c2ccc3c(Cl)c4c(nc3c2)CCCC4)CC1`?
Sm TGR block: inconclusive; Pf growth 96h: -13%; HCMV inh: -83*; Giardia FBPA inh: -2%; Pf growth 48h: inconclusive

Compound activity: PubChem, National Center for Advancing Translational Sciences (NCATS)
